Mtb FBA inh = inhibitors of M. tuberculosis fructose-bisphosphate aldolase | AID 588726 | inhibition, % at 1 µM | hit rate 2.3% among 360,000 | purified M. tuberculosis FBA, fluorescence read-out
Target sequence (P9WQA3 whole entry, looked up): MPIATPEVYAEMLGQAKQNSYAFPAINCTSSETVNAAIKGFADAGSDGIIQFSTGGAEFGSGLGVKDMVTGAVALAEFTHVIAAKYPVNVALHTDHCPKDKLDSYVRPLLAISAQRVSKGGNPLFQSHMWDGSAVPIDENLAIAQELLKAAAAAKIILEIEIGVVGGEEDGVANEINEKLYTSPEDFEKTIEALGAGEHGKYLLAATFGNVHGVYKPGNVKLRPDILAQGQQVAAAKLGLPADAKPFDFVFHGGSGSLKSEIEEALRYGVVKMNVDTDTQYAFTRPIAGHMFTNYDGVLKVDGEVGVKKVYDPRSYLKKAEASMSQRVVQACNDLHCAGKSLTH
GDH-TPI counter-1 = inhibits GDH-TPI coupling enzymes, artifact for Mtb FBA screen; GDH-TPI coupled enzyme counterscreen, NADH absorbance; inhibition, % at 4.8 µM; hit rate 1.2% among 360,000; in the data active = inhibition above about 30%
BioA inh = inhibitors of Mycobacterium tuberculosis BioA enzyme; hit rate 0.096% among 360,000; inhibition, % at 9.99 µM; purified M. tuberculosis BioA enzyme, plate reader; in the data active = inhibition above about 40%; inconclusive = no clear call, values can overlap the other calls
Vc quorum ag = induces V. cholerae light production without autoinducers. V. cholerae BH1578 lux reporter, luminescence, 6 h. AID 588436. activation, % at 18.7 µM. hit rate 0.16% among 350,000; in the data active = activation mostly above about 9.7%, no sharp cut-off; inconclusive = no clear call, values can overlap the other calls; inactive = mostly below about 3.7%
Mtb FBA confirm = confirmation of M. tuberculosis fructose-bisphosphate aldolase inhibitors | shares compounds with Mtb FBA inh | purified M. tuberculosis FBA, fluorescence read-out | inhibition, % at 1 µM | hit rate 78% among 5,600
GDH-TPI counter-2 = counter-screen for M. tuberculosis FBA inhibitors: GDH-TPI coupled enzyme inhibition. GDH-TPI coupled enzyme counterscreen, fluorescence. AID 652141. inhibition, % at 1 µM. hit rate 81% among 5,600. shares compounds with Mtb FBA inh; in the data active = inhibition above about 10%
Of the large screens only hits and unclear results are named; the others gave an inactive call (follow-up assays come after a bar, where shown). Compounds with a hit are over-represented: about 3% of the library has one in this group of screens. Cut-off read from the data, not from the text of the source, unless noted: active = inhibition above about 27%; inactive = the rest.

C[C@@H]1CN([C@@H](C)CO)C(=O)Cc2cc(N(C)C)ccc2O[C@H]1CN(C)S(=O)(=O)c1ccc(Cl)cc1	none (no result: Mtb FBA inh, GDH-TPI counter-1, Vc quorum ag)
Oc1ccc(Cl)cc1C=Nc1ccc2c3c(cccc13)CC2	Mtb FBA inh 51.5 | Mtb FBA confirm 34.7 | GDH-TPI counter-2 18.8
Clc1ccc(/C=C/c2nc3ccccc3[nH]2)cc1	Mtb FBA inh 53, GDH-TPI counter-1 39 (no result: Vc quorum ag) | Mtb FBA confirm active | GDH-TPI counter-2 124
COc1ccc(CN2CCC(C)=CC2C)cc1 (stereo unspecified)	none (no result: Mtb FBA inh, GDH-TPI counter-1, Vc quorum ag)
COc1cc(NC(=O)COC(=O)CNC(=O)C23CC4CC(CC(C4)C2)C3)cc(OC)c1	none
Nc1c(C(=O)NCCN2CCOCC2)c2nc3ccccc3nc2n1Cc1ccccc1	Mtb FBA inh 90.7 | Mtb FBA confirm inactive | GDH-TPI counter-2 inactive
O=C(COc1ccc2c(-c3ccccc3)cc(=O)oc2c1)NCC(O)c1ccccc1 (stereo unspecified)	none
COCC(=O)Nc1nc2n(n1)C(c1ccccc1)CC(c1ccc(OC)cc1)N2 (stereo unspecified)	Mtb FBA inh 54 | Mtb FBA confirm 50 | GDH-TPI counter-2 31
CCOc1ccc(N2C(N)=NC(N)=NC2(C)C)cc1	none
N#Cc1c(C(F)(F)F)cc(-c2cccs2)nc1SCc1cccnc1	none
C[C@@H]1CCCCO[C@H](CN(C)C(=O)C2CCCCC2)[C@@H](C)CN([C@@H](C)CO)C(=O)c2cc(NS(=O)(=O)c3cn(C)cn3)ccc2O1	none (no result: Mtb FBA inh, GDH-TPI counter-1, Vc quorum ag)
COc1ccc(NC(=O)Nc2cccc3c2O[C@H](CN(C)C(=O)NC2CCCCC2)[C@H](C)CN([C@@H](C)CO)C3=O)cc1	none (no result: Mtb FBA inh, GDH-TPI counter-1, Vc quorum ag)
COCC(=O)Nc1ccc2c(c1)OC[C@@H](C)N(C(=O)COC)C[C@@H](C)[C@@H](OC)CN(C)C2=O	none (no result: Mtb FBA inh, GDH-TPI counter-1, Vc quorum ag)
Cc1cccc(C2=NN(c3ccccc3)[C@H](CO)[C@H]2c2ccc(Cl)cc2)c1	Mtb FBA inh 55 | Mtb FBA confirm inactive | GDH-TPI counter-2 inactive
FC(F)(F)c1ccc(-c2n[nH]c(=S)o2)nc1	none (no result: BioA inh)
CC(/C=C/c1ccc(O)cc1)=N/O	Mtb FBA inh 67.5 | Mtb FBA confirm inactive | GDH-TPI counter-2 inactive
C/C=C(\C)C(=O)O[C@@H]([C@H](O)c1cc2ccc(=O)oc2cc1OC)C(C)(C)O	Mtb FBA inh 38 | Mtb FBA confirm 42 | GDH-TPI counter-2 23
CCOc1c2ccc(C(=O)NCCc3cccs3)cc2nn1CC	Mtb FBA inh 58 | Mtb FBA confirm 28 | GDH-TPI counter-2 18
COc1ccc(S(=O)(=O)Nc2ccc3c(c2)CC(=O)N([C@H](C)CO)C[C@@H](C)[C@H](CN(C)C(=O)Nc2ccccc2)O3)cc1	none (no result: Mtb FBA inh, GDH-TPI counter-1, Vc quorum ag)
O=C(NC1CCCCC1)N[C@@H]1CC[C@H](CCNS(=O)(=O)c2ccc(F)cc2)O[C@@H]1CO	none (no result: Mtb FBA inh, GDH-TPI counter-1, Vc quorum ag)
C[C@@H]1CN([C@@H](C)CO)C(=O)c2cc(NC(=O)Nc3ccc(C(F)(F)F)cc3)ccc2O[C@H]1CN(C)C(=O)Nc1ccc2c(c1)OCO2	none (no result: Mtb FBA inh, GDH-TPI counter-1, Vc quorum ag)
Cc1cccc(-c2oc3ccc(-c4ccc5c(c4)OCO5)cc3c2/C=C/c2ccc(N)cc2)c1	Mtb FBA inh 44 | Mtb FBA confirm 135 | GDH-TPI counter-2 120
CC(C)NC(=O)N(C)C[C@@H]1OCCCC[C@H](C)Oc2ccc(NC(=O)CCC(F)(F)F)cc2C(=O)N([C@@H](C)CO)C[C@H]1C	none (no result: Mtb FBA inh, GDH-TPI counter-1, Vc quorum ag)
NC(=NCc1ccccc1)NC(=O)c1nc(Cl)c(N)nc1N	Mtb FBA inh 37 | Mtb FBA confirm 32 | GDH-TPI counter-2 37
N#CC(C(=O)CCN1C(=O)C2CC=CCC2C1=O)c1nc2ccccc2[nH]1 (stereo unspecified)	Mtb FBA inh 47.3 | Mtb FBA confirm inactive | GDH-TPI counter-2 19.9
C[C@@H]1CN([C@@H](C)CO)C(=O)c2cc(NC(=O)c3ccccc3)ccc2O[C@@H](C)CCCCO[C@@H]1CN(C)C(=O)NC1CCCCC1	none (no result: Mtb FBA inh, GDH-TPI counter-1, Vc quorum ag)
C[C@H](CO)N1C[C@H](C)[C@@H](CN(C)Cc2cccc(C(=O)O)c2)Oc2cc(C#CCC3CCCC3)ccc2S1(=O)=O	none (no result: Mtb FBA inh, GDH-TPI counter-1, Vc quorum ag)
CCOC(=O)c1cc(-c2ccccc2)sc1NC(=O)CC	none (no result: BioA inh)
O=C(OCC#CCSc1nnc(-c2cccc3ccccc23)o1)c1cccc2[nH]ccc12	Mtb FBA inh 36 | Mtb FBA confirm 64 | GDH-TPI counter-2 51
CN(C)/C=C/C(=O)c1ccc(-n2cccc2)cc1	none (no result: BioA inh)
CC(=O)Nc1cccc(-c2cn3ccccc3n2)c1	Mtb FBA inh 43 (no result: BioA inh) | Mtb FBA confirm 40 | GDH-TPI counter-2 41
COC(=O)C1=CN(Cc2cccs2)C=C(C(=O)OC)C1c1cccc(O)c1	Mtb FBA inh 84.6 (no result: BioA inh) | Mtb FBA confirm 94.3 | GDH-TPI counter-2 82.1
C[C@@H]1CN([C@@H](C)CO)C(=O)c2cc(NS(=O)(=O)c3cccs3)ccc2O[C@@H]1CN(C)C(=O)Nc1cccc2ccccc12	none (no result: Mtb FBA inh, GDH-TPI counter-1, Vc quorum ag)
C[C@H](CO)N1C[C@H](C)[C@H](CN(C)CC2CCCCC2)Oc2ccc(NC(=O)C3CCCCC3)cc2CC1=O	none (no result: Mtb FBA inh, GDH-TPI counter-1, Vc quorum ag)
COCCCNC(=O)c1cn(CCOC)c(=O)c2c1c1ccccc1n2C	Mtb FBA inh 37.1 | Mtb FBA confirm 89.8 | GDH-TPI counter-2 96.5
Clc1ccc(/C=C/c2nc3ccccc3[nH]2)c(Cl)c1	Mtb FBA inh 63 | Mtb FBA confirm 60 | GDH-TPI counter-2 44
O=C(NCc1ccco1)/C(=C/c1ccccc1)NC(=O)c1ccco1	none
COCCN1C=C(C(=O)OC)C(c2ccc(OC)c(OC)c2)C(C(=O)OC)=C1	Mtb FBA inh 28.7 | Mtb FBA confirm 135.1 | GDH-TPI counter-2 98.2
Nc1cc(Cl)ccc1C(=O)OCC(=O)NCc1cccs1	Mtb FBA inh 56 | Mtb FBA confirm 31 | GDH-TPI counter-2 21
CNC[C@H]1Oc2ccc(NC(=O)Nc3ccc4c(c3)OCO4)cc2CC(=O)N([C@H](C)CO)C[C@@H]1C	none (no result: Mtb FBA inh, GDH-TPI counter-1, Vc quorum ag)
CN(C(=O)Nc1ccc(Cl)c(Cl)c1)c1ccccc1C(=O)O	Mtb FBA inh 68 (no result: BioA inh) | Mtb FBA confirm 142 | GDH-TPI counter-2 134
N#Cc1sc2nc(-c3ccccc3)cc(-c3ccco3)c2c1N	none
c1ccc2c(c1)[nH]c1cnccc12	Mtb FBA inh 37 | Mtb FBA confirm 32 | GDH-TPI counter-2 41
CN(C)C(=O)COc1ccc2c3c(c(=O)oc2c1)CCCC3	Mtb FBA inh 61 | Mtb FBA confirm 107 | GDH-TPI counter-2 84
O=C(NC1CCCC1)[C@H]1[C@H](CO)[C@H]2Cn3c(ccc(-c4cccc(F)c4)c3=O)[C@@H]1N2	none (no result: Mtb FBA inh, GDH-TPI counter-1, Vc quorum ag)
COc1ccc(Nc2nc(Nc3ccc(OC)cc3)nc(SC3=NCCS3)n2)cc1	Mtb FBA inh 41.0 | Mtb FBA confirm 116.3 | GDH-TPI counter-2 77.4
CCOc1ccccc1/C=C/c1nc2ccccc2[nH]c1=O	Mtb FBA inh 43.3 | Mtb FBA confirm inactive | GDH-TPI counter-2 inactive
CCCc1cc(=O)oc2cc(C)cc(OCC(=O)N3C[C@H]4C[C@@H](C3)c3cccc(=O)n3C4)c12	Mtb FBA inh 42 | Mtb FBA confirm 167 | GDH-TPI counter-2 127
COc1ccc(CC(=O)Nc2ccc(-c3cn4ccc(C)cc4n3)cc2)cc1	Mtb FBA inh 58 (no result: BioA inh) | Mtb FBA confirm 168 | GDH-TPI counter-2 143
CC1CCCN(Cc2c(O)ccc3c4c(c(=O)oc23)CCCC4)C1 (stereo unspecified)	none (no result: Mtb FBA inh)
